Laboratory results: the supplement of paper PMC11732987, “Enantioselective OTUD7B fragment discovery through chemoproteomics screening and high-throughput optimisation” (Communications Chemistry, 2025)

Tests used:
Assay in all cases: log2 ratio of Biotin-Ahx-Ub-VS probe labelling (fragment/DMSO); higher = less target engagement (more negative = stronger competition), active = hit call of the paper (q ≤ 0.05, log2 ratio ≤ -1)
Details in all cases: compound concentration: 200 uM; treatment time: 3 h
[1] = molecular target: T1, ALG13 (UniProt Q9NP73)
T1 sequence (whole entry): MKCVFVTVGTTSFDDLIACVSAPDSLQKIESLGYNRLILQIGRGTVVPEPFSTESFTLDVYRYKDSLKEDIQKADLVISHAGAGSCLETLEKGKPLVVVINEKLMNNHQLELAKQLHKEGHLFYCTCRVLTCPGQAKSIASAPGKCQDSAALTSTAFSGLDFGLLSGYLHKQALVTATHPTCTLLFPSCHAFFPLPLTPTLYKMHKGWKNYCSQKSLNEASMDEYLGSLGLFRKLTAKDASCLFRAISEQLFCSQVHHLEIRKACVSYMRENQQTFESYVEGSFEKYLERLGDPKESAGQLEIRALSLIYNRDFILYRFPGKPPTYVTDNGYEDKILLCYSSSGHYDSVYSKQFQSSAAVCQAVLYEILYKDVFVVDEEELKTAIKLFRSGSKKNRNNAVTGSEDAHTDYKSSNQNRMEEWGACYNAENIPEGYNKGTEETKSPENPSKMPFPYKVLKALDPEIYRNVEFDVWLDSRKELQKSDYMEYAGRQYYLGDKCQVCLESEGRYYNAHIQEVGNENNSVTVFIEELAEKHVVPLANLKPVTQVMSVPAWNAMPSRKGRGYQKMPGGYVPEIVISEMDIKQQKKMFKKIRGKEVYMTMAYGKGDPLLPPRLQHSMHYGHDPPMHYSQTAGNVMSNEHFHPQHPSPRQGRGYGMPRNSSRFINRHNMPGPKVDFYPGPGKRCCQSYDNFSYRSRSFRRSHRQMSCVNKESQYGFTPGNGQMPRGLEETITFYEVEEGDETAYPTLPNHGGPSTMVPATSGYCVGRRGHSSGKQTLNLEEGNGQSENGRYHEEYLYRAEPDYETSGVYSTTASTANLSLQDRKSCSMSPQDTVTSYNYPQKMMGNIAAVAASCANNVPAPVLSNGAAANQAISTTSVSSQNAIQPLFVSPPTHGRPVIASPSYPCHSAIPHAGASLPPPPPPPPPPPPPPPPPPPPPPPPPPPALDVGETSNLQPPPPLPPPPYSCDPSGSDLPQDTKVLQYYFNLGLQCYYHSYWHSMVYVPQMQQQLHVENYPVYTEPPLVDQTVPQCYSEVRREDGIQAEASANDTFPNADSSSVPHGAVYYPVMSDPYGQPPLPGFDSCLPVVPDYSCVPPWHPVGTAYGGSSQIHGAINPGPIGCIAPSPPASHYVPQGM
Outline: (§1)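 Lysate from HEK293T cells, 495 µg per sample in Tris/CHAPS/IGEPAL buffer with protease inhibitors, was treated for 3 h in triplicate with fragment at 200 µM or vehicle. Biotin-Ahx-Ub-VS was next added at 0.5 µM final for 1 h. The labelled DUBs were enriched with NeutrAvidin, digested with LysC and trypsin, and run by diaPASEF LC-MS/MS, with values given as average log2 fragment/vehicle ratios by unpaired t-test on global-median-normalised Spectronaut quantities of proteins with ≥2 unique peptides.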

[2] = molecular target: ATXN3 (UniProt P54252)
Outline: as §1

[3] = molecular target: T2, BAP1 (UniProt Q92560)
T2 sequence (whole entry): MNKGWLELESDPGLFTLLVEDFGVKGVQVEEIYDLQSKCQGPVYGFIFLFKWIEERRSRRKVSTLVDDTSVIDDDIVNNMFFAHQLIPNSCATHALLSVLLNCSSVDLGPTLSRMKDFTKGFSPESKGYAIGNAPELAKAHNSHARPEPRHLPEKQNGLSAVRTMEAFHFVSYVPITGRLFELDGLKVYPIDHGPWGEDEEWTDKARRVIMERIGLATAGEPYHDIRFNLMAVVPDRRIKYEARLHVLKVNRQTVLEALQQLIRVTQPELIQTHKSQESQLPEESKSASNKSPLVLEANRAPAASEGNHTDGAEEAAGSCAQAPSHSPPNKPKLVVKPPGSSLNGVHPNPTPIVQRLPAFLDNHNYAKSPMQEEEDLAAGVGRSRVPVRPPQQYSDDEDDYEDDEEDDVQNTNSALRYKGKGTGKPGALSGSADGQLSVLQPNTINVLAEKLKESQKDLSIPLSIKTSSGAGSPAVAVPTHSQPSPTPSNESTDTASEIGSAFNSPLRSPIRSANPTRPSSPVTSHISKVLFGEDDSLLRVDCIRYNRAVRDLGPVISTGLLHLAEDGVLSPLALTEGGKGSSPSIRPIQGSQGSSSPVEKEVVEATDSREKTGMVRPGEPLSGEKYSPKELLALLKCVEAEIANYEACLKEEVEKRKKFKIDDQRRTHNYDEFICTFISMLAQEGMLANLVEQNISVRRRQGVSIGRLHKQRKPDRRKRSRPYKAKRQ
Outline: as §1

[4] = molecular target: EIF3F (UniProt O00303)
Outline: as §1

[5] = molecular target: EIF3H (UniProt O15372)
Outline: as §1

[6] = molecular target: T3, FAM105A (UniProt Q9NUU6)
T3 sequence (whole entry): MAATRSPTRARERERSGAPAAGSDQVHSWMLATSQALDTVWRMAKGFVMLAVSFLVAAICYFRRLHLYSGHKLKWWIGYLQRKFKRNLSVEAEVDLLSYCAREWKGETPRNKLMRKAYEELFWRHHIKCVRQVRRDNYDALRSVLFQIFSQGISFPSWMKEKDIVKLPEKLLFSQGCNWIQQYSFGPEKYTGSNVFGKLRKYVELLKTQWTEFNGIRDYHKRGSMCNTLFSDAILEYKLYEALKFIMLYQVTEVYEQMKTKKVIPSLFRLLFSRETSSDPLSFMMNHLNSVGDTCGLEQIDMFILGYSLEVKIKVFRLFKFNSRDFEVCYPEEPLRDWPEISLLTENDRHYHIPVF
Outline: as §1

[7] = molecular target: OTUB1 (UniProt Q96FW1)
Outline: as §1

[8] = molecular target: T4, OTUD4 (UniProt Q01804)
T4 sequence (whole entry): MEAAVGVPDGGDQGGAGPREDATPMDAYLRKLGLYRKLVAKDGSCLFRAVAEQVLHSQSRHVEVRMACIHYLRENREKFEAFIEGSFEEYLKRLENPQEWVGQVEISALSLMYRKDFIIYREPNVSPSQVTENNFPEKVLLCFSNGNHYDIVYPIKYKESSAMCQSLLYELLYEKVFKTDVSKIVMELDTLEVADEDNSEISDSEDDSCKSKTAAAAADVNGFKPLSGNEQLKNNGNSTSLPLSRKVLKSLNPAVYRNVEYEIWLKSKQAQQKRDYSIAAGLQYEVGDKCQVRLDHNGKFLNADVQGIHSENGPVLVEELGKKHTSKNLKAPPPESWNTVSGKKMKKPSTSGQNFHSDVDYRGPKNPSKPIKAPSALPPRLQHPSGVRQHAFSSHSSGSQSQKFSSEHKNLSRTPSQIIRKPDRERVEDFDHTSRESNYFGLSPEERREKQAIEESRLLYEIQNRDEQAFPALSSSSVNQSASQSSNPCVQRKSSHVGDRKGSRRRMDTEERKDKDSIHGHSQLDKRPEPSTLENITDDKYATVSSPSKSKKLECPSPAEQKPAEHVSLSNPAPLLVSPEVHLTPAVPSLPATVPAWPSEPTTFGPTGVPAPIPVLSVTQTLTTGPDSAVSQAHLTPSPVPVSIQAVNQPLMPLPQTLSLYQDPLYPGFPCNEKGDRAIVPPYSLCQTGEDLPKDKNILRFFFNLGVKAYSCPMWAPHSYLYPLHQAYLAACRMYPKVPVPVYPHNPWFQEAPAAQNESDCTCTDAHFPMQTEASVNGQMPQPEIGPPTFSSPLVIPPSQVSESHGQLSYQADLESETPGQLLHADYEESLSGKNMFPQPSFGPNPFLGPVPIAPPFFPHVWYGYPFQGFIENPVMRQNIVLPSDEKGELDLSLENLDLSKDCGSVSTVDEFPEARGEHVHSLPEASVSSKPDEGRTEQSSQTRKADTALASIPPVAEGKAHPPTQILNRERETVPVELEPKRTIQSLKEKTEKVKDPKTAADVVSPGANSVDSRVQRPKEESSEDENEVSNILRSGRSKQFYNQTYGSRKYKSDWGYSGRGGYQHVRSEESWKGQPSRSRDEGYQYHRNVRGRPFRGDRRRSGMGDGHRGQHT
Outline: as §1

[9] = molecular target: T5, OTUD5 (UniProt Q96G74)
T5 sequence (whole entry): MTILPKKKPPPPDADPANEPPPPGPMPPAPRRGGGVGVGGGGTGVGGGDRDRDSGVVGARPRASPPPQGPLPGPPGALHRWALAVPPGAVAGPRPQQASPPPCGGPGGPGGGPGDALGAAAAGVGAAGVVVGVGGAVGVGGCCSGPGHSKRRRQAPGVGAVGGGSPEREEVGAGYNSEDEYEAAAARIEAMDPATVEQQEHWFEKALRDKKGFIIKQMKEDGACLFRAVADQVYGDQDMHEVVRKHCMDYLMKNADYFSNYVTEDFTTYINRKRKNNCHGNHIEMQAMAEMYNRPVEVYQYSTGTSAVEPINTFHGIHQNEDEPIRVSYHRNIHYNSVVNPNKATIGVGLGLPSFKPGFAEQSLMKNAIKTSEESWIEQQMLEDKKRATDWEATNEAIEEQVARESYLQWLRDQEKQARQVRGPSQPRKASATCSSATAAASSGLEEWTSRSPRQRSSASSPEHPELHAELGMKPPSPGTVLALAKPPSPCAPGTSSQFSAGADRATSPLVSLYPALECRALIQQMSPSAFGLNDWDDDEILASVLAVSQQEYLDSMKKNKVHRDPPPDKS
Outline: as §1

Measured: log2 ratio of Biotin-Ahx-Ub-VS probe labelling

Sequence of EIF3H (O15372 whole entry): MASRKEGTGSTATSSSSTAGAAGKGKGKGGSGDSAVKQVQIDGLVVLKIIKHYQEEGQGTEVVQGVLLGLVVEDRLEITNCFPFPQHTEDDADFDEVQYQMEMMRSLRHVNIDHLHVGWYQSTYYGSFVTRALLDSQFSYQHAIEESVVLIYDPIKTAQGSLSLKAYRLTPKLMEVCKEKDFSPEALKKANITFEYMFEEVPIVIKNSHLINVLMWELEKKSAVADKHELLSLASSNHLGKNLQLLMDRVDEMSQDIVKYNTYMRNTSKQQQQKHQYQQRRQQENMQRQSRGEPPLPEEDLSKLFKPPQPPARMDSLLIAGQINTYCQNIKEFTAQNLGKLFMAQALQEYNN
Sequence of OTUB1 (Q96FW1 whole entry): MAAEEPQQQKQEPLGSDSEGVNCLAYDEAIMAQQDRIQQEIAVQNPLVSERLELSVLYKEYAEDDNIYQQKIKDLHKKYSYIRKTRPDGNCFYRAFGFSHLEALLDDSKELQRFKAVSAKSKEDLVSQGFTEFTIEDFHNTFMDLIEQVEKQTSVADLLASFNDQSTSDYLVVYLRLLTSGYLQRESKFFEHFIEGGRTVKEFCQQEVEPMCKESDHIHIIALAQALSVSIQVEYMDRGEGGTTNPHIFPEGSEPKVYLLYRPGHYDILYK
Sequence of EIF3F (O00303 whole entry): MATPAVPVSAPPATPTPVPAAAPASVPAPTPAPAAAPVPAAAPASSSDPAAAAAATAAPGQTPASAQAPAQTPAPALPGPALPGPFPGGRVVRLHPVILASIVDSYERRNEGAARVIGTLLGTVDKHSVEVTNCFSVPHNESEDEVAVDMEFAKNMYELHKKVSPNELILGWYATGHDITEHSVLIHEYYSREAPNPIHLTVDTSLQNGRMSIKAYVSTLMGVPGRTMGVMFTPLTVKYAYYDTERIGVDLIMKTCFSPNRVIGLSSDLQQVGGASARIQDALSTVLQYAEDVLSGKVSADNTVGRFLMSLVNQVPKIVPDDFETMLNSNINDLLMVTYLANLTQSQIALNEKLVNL
Sequence of ATXN3 (P54252 whole entry): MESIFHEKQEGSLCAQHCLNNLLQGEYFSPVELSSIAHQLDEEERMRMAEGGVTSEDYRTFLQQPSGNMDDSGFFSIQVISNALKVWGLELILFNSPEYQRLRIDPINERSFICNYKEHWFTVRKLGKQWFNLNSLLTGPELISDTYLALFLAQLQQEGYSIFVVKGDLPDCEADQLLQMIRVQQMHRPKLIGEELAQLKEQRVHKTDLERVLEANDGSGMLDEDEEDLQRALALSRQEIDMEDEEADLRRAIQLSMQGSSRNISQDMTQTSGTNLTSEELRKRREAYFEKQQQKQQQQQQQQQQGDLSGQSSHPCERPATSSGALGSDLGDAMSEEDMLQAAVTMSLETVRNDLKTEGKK

Cc1cccc(C(CNC(=O)CCl)N2CCOCC2)c1.Cl (centres undefined)
inactive: [1] -0.0491 | [2] 0.0164 | [3] -0.497 | [4] 0.0302 | [5] 0.267 | [6] -0.778 | [7] -0.156 | [8] -0.199 | [9] -0.241
